For 17 molecules, growth inhibition results are on record in PubChem BioAssay (NCI).

Compounds without any hit were thinned out: in the full panel of roughly 79,000, 15% have a hit. A number with no mark means an inactive call. The source made the active and inactive calls. Cut-off read from the data, not from the text of the source: active = growth inhibition above about 70%; inactive = the rest.

The assay is described as follows: NCI Yeast Anticancer Drug Screen. Data for the cln2 rad14 strain (AID 165).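 Note: 0% = growth equal to vehicle treated cultures.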 The conditions noted are these: S. cerevisiae cln2 rad14 strain, at 50.0 µM (retest, dose inferred, filed as 5.0), stronger effect = higher value. A digest of the protocol:
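The screen exposed genetically defined yeast (cln2 rad14) to test compounds and scored growth inhibition relative to vehicle-treated controls.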
For the molecule `CNS(=O)(=O)c1ccccc1C=C(c1ccccc1)c1ccccc1`, the growth inhibition was 89% (active).

For the molecule `CC(C)c1cc(C(C)C)c(Cl)c(Cl)c1O` (tested in a mixture with another compound), the growth inhibition is 73% (active).

For the molecule `Nc1cccc2cccnc12`, the growth inhibition was 6%.

`C[n+]1c(/C=C/c2ccc(N3CCCC3)cc2)sc2ccccc21`: the growth inhibition is 98% (active).

Turning to `Nc1cn(C2OC(CC(c3ccccc3)(c3ccccc3)c3ccccc3)C(O)C2O)c(=O)[nH]c1=O` (configuration not stated), the growth inhibition is 96% (active).

For the molecule `c1ccc(Cn2nnc(-c3ccccc3)c2-c2ccccc2)cc1`, the growth inhibition is 97% (active).

Regarding `CCCCCC(CCCCC)OC(=O)CCN(CCCCC)CCCCC`, the growth inhibition is 75% (active).

For the molecule `C=CCC1(OC(C)=O)CC2C(=O)C(=O)C(C1)N2OC(=O)c1ccccc1` (configuration not stated), the growth inhibition was 94% (active).

In the case of `C=CS(=O)(=O)c1ccc([N+](=O)[O-])cc1`, the growth inhibition was 98% (active).

With `Cc1ccc(S(=O)(=O)Oc2ccc(C(C)(C)C)cc2Cl)cc1`, the growth inhibition was -3%.

In the case of `O=C(CCl)N1CCN(C(c2ccccc2)c2ccccc2)CC1`, the growth inhibition is 91% (active).

Turning to `Oc1ccc2ccccc2c1.[Cu+2]`, the growth inhibition is 13%.

With `NS(=O)(=O)c1ccc(NC(=O)Cc2nc3ccccc3s2)cc1`, the growth inhibition was 94% (active).

Consider `O=C(COc1ccc(Cl)cc1)OCCO`, for which the growth inhibition is 5%.

Consider `NC(=Nc1ccccc1)SCc1ccc([N+](=O)[O-])cc1`, for which the growth inhibition is 76% (active).

`N[C@@H]1CCCC[C@@H]1N.O=C([O-])CN(CP(=O)([O-])[O-])CP(=O)([O-])[O-].[Pt+2]`: the growth inhibition was 67%.

With `C/C=C(\C)CC/C=C/CO[Si](C)(C)C(C)(C)C`, the growth inhibition is -4%.
